ELG1 repair inh: inhibitors of ELG1-dependent DNA repair in HEK293T cells. HEK293T ELG1-luciferase reporter, luminescence, 16 h; DNA damage induced by 5-fluorouridine. Potency, µM (top dose mostly 46.1 µM), for inactives: at the highest dose activity change, negative = inhibition, hits mostly inhibitors. 330,000 compounds, 2.3% hits. AID 504467; note: potency is the fitted concentration of half-maximal effect; nearly all actives have a fitted effect of over 55% in size
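Reporter activity after DNA damage by 5-fluorouridine is monitored. Compound-treated cells incubate 16 hr at 37 °C, then ONE-Glo is added for 30 min before luminescence reading.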
HT1080 IDH1KD tx: toxicity to HT-1080 IDH1 knockdown cells (counter line); 360,000 compounds, 2% hits; AID 686971; Potency, µM (doses to about 46.1 µM), without a hit: at the top dose activity, negative = toxicity, usual class: cytotoxic; HT-1080 IDH1 knockdown viability, ATP luminescence, 48 h;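 note: potency is the fitted concentration of half-maximal effect; 0% = DMSO wells and -100% = cell-free medium wells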
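IDH1KD HT-1080 cells, 750/well, RPMI + 5% FBS; compound pinned after 2 h settling; 48 h, 37 °C; CellTiter-Glo luminescence; % activity normalised to DMSO and no-cell wells; curves fitted, classed by r2 and efficacy.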
TDP1 cell noCPT: qHTS for Inhibitors of human tyrosyl-DNA phosphodiesterase 1 (TDP1): qHTS in cells in absence of CPT | DT40 Tdp1-/- hTDP1 cells, no CPT, ATP luminescence, 48 h | Potency, µM (series often up to 46.2 µM), inactives show at the top dose activity change, negative = growth inhibition, hits mostly inhibitors | 420,000 compounds, 15% hits | AID 686978, 2013; note: potency is the fitted concentration of half-maximal effect; nearly all actives have a fitted effect of over 55% in size
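Growth kinetics read by CellTiter-Glo luminescence after ≥48 hr at 37 °C. Cells: DT40 Tdp1-/- stably carrying human TDP1, 400 per well, compound exposure in the absence of CPT (DMSO vehicle).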
TDP1 cell CPT: DT40-hTDP1 cell growth loss with CPT | 420,000 compounds, 12% hits | Potency, µM (highest dose often 46.2 µM), for the others: top-dose activity change, negative = growth inhibition, actives largely listed as inhibitors | chicken DT40 Tdp1-/-;hTDP1 cells + 20 nM CPT, ATP luminescence, 48 h; note: potency is the fitted concentration of half-maximal effect; nearly all actives have a fitted effect of over 55% in size
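Chicken DT40 Tdp1-/- cells stably complemented with human TDP1 were seeded at 400 cells/well in medium containing 20 nM camptothecin, exposed to pin-transferred compounds, and grown at 37 °C for at least 48 hr. Viability was read as ATP luminescence.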
IL-1B inflam inh: inhibitors of inflammasome signaling (IL-1 beta secretion). THP-1 LPS/ATP IL-1B secretion, AlphaLISA, 16 h; active compounds read low. activity change, % at 57.5 µM. 360,000 compounds, 4.7% hits. AID 743279; in the data active = activity change below about -50%; inconclusive = mostly about -30% to -49%
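Secreted IL-1B measured by AlphaLISA bead assay after 16 h compound exposure of THP-1 cells; compounds (final up to 57.5 uM) added 1 h before LPS (250 ng/mL) and ATP (1.25 mM) stimulation; lower signal means less secretion.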
HT1080NT lethal: kills 2HG-producing HT-1080-NT fibrosarcoma cells. HT-1080-NT fibrosarcoma viability, CellTiter-Glo ATP luminescence, 48 h. Potency, µM (titrated, usually from 46.1 µM), without a hit: top-dose activity, negative = less viability, most hits filed as cytotoxic. 360,000 compounds, 1.6% hits;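 note: NT is the 2HG producing partner of a matched IDH1 knockdown line; potency is the fitted concentration of half-maximal effect; 0% = DMSO-treated cells and -100% = media-only wells without cells; nearly all actives have a fitted effect of over 55% in size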
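750 cells/well, RPMI + 5% FBS; 2 h settle, compound pin-transfer, 48 h at 37 degrees C. CellTiter-Glo 10 min RT, luminescence. Normalized to DMSO and media-only wells.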
The depositor's hits bear a star. An excerpt weighted towards active compounds, which were near 19% of everything screened. Unless noted, calls come from the whole dose curve; as a rule, active = well fitted curve in the direction sought with a large enough effect; inconclusive = small, poorly fitted or top-dose-only effect, or another doubt; inactive = no such curve, though single readings can be large; an effect the other way counts as inactive or inconclusive. Unless noted, % is set by controls: 0 for no effect and ±100 for the full control effect.

`C[C@H]1CCC[C@H](O)CCCCCc2cc(O)cc(O)c2C(=O)O1` gave ELG1 repair inh 7.3µM*, HT1080 IDH1KD tx inconclusive, TDP1 cell noCPT 18µM*, TDP1 cell CPT 15µM*, IL-1B inflam inh -19 and HT1080NT lethal -18%.
For O=S1(=O)N(Cc2ccc(F)cc2)CCCN1Cc1ccccc1Cl the results were ELG1 repair inh -5%, HT1080 IDH1KD tx 2%, TDP1 cell noCPT -11%, TDP1 cell CPT -9%, IL-1B inflam inh -7 and HT1080NT lethal -11%.
For COc1ccc(-c2ccc3c(c2)CN(C(=O)C(C)(C)C)Cc2cnnn2-3)cc1 the results were HT1080 IDH1KD tx -21%, TDP1 cell noCPT inconclusive, TDP1 cell CPT inconclusive, IL-1B inflam inh -14 and HT1080NT lethal -9%.
CCN1CCN(Cc2cc(Br)cc(Br)c2O)CC1 was read as ELG1 repair inh 5%, HT1080 IDH1KD tx -2%, TDP1 cell noCPT 16µM*, TDP1 cell CPT inconclusive, IL-1B inflam inh -21 and HT1080NT lethal -7%.
`O=c1c2ccccc2nc(SCc2nc3ccccc3s2)n1Cc1ccco1` gave ELG1 repair inh inconclusive, HT1080 IDH1KD tx inconclusive, TDP1 cell noCPT 18µM*, TDP1 cell CPT 13µM*, IL-1B inflam inh 17 and HT1080NT lethal -7%.
Screening CN(C)c1ccc(P(=O)(Nc2ccc([N+](=O)[O-])cc2)N2CCOCC2)c(NC(=O)c2cccs2)c1 (configuration not stated) returned ELG1 repair inh inconclusive, HT1080 IDH1KD tx -4%, TDP1 cell noCPT -21%, TDP1 cell CPT -22%, IL-1B inflam inh 21 and HT1080NT lethal -11%.
`Cc1ccc(NC(=O)c2cc(-c3cc(Cl)ccc3C)n[nH]2)cc1NS(C)(=O)=O` gave HT1080 IDH1KD tx inconclusive, TDP1 cell noCPT inconclusive, TDP1 cell CPT 23µM*, IL-1B inflam inh -14 and HT1080NT lethal inconclusive.
`O=C(NC(O)C(Cl)(Cl)Cl)NC(O)C(Cl)(Cl)Cl` (configuration not stated) gave TDP1 cell noCPT -17% and TDP1 cell CPT 7%.
Screening CCCc1nc2ccccc2c(=O)n1-c1ccc(O)cc1 returned ELG1 repair inh 13%, HT1080 IDH1KD tx -1%, TDP1 cell noCPT -30%, TDP1 cell CPT -10%, IL-1B inflam inh 9 and HT1080NT lethal -18%.
Screening O=C(NP(=O)(N1CC1)N1CC1)c1cc(I)ccc1I returned HT1080 IDH1KD tx -6%, TDP1 cell noCPT 2.3µM*, TDP1 cell CPT 1.5µM*, IL-1B inflam inh 24 and HT1080NT lethal -1%.
`COC(=O)c1c2[n+](cc3cc(OC)c(OC)cc13)CCc1cc(OC)c(OC)cc1-2` gave HT1080 IDH1KD tx 10%, TDP1 cell noCPT 21µM*, TDP1 cell CPT 18µM*, IL-1B inflam inh -8 and HT1080NT lethal 21%.
Screening COC(=O)C1=C(c2ccc(OC(F)(F)F)cc2)C[C@@H]2CC[C@H]1N2C(=O)NCCCOC(C)C returned ELG1 repair inh 2%, HT1080 IDH1KD tx 1%, TDP1 cell noCPT inconclusive, TDP1 cell CPT inconclusive, IL-1B inflam inh -6 and HT1080NT lethal -3%.
Screening CC(C)CN(CC(C)C)C(=O)C1C2c3ccccc3C(c3ccccc32)C1C(=O)O (configuration not stated) returned ELG1 repair inh 6%, HT1080 IDH1KD tx 3%, TDP1 cell noCPT inconclusive, TDP1 cell CPT -16%, IL-1B inflam inh 19 and HT1080NT lethal 6%.
`Cc1ccc(NC(=O)N2CC2)cc1NC(=O)N1CC1` gave HT1080 IDH1KD tx 2%, TDP1 cell noCPT inconclusive, TDP1 cell CPT inconclusive, IL-1B inflam inh 30 and HT1080NT lethal -1%.
COc1ccc(OCC(=O)N2CCN(CCc3ccccn3)CC2)cc1 was read as TDP1 cell noCPT -15% and TDP1 cell CPT 5%.
Screening Cc1ccc2nc(SCC(=O)N/N=C/c3ccco3)cc(C)c2c1 returned ELG1 repair inh inconclusive, HT1080 IDH1KD tx -14%, TDP1 cell noCPT -16%, TDP1 cell CPT -14%, IL-1B inflam inh -7 and HT1080NT lethal 0%.
`COc1ccc(CC2C(=O)NC(C)C(=O)N(C)C3C(=O)N(C)C(Cc4ccc(O)c(c4)Oc4ccc(cc4)C3O)C(=O)NC(C)C(=O)NC(C)C(=O)N2C)cc1` (configuration not stated) gave HT1080 IDH1KD tx 0.073µM*, TDP1 cell noCPT 0.021µM*, TDP1 cell CPT 0.016µM*, IL-1B inflam inh -101* and HT1080NT lethal 0.46µM*.
COc1cc([N+](=O)[O-])c2ncccc2c1[N+](=O)[O-] was read as HT1080 IDH1KD tx 7.3µM*, TDP1 cell noCPT 4.6µM*, TDP1 cell CPT 2.6µM*, IL-1B inflam inh -117* and HT1080NT lethal 15µM*.
For CCOC(=O)c1ccccc1OC(=O)NNc1ccccc1 the results were HT1080 IDH1KD tx 12µM*, TDP1 cell noCPT -15%, TDP1 cell CPT 8%, IL-1B inflam inh 0 and HT1080NT lethal 5.8µM*.
ClCCN(CCCl)c1ccc(C=Nc2ccc(/C=C/c3ccncc3)cc2)cc1 was read as TDP1 cell noCPT 13µM* and TDP1 cell CPT 13µM*.
`Cc1ccc(N2C(=O)NC(=O)C(CCc3ccccn3)(Cc3ccc(F)cc3)C2=O)cc1` (configuration not stated) gave ELG1 repair inh -11%, HT1080 IDH1KD tx 2%, TDP1 cell noCPT -22%, TDP1 cell CPT 3%, IL-1B inflam inh 18 and HT1080NT lethal 0%.
Screening COCCn1c(SCc2ccccc2Cl)nc2c1c(=O)[nH]c(=O)n2C returned ELG1 repair inh 12%, HT1080 IDH1KD tx -3%, TDP1 cell noCPT inconclusive, TDP1 cell CPT inconclusive, IL-1B inflam inh 10 and HT1080NT lethal -18%.

Bioassay records deposited in PubChem by National Center for Advancing Translational Sciences (NCATS).
